# From PubChem BioAssay AID1745846 (National Center for Advancing Translational Sciences (NCATS), 2022)
# About 30 (2%) of roughly 1,400 compounds were called active. Roughly 15% stayed inconclusive and do not appear here. The full list was thinned out, with actives kept by preference. Unmarked numbers belong to inactive results. Calls follow the shape of the dose curve; as a rule, active = well fitted inhibition curve with a large enough effect; inconclusive = small, poorly fitted or top-dose-only effect; inactive = flat fitted curve, though single readings scatter.
# Experiment: Firefly Luciferase Counterscreen for Inhibitors of ATXN expression
# Settings: luminescence; series mostly up to 57.5 µM; activity change, negative = inhibition: at the top concentration
# Text: University of Utah School of Medicine, Salt Lake City, Utah
# Spinocerebellar ataxia type 2 (SCA2) is a multisystem neurodegenerative disease caused by a dominantly acting mutation leading to expansion of a polyQ domain in the ataxin-2 protein (ATXN2). SCA2 patients develop progressive ataxia and later lose function in other neuronal systems. Prominent parkinsonian signs develop in some patients. Like many neurodegenerative disorders, no symptomatic or disease-modifying treatments are known.
# The primary objective of the proposed research is to identify compounds inhibiting ATXN2 expression and to test them for efficacy in SCA2 mouse models. We have developed a cell-based assay paired with an in vivo mouse model using identical luciferase expression constructs. This approach takes advantage of an ATXN2-luciferase transgene, with the luciferase gene flanked by the upstream and downstream portions of the ATXN2 gene. Here we describe a 5-7 dose quantitative high thoroughput screen (qHTS) for compounds lowering ATXN2 expression. We screened the NIH Molecular Libraries Small Molecule Repository (MLSMR) and NCGC's mechanistically annotated (MIPE) and drug repurposing (NPC) collections of compounds for lowering expression of an ATXN2-luciferase reporter in HEK-293 cells. The assay is a multiplexed cell viability assay to ensure target reduction in the absence of cytotoxicity. Secondary qHTS assays included a CMV-luciferase reporter expressed in HEK-293 cells as well as a biochemical assay using recombinant luciferase to detect inhibitors of the reporter enzyme. Compounds that inhibit ATXN2 expression but is not cytotoxic were selected for confirmatory and secondary screens.
# PROTOCOL TABLE (as described by Inglese J, Shamu CE and Guy RK. 2007)
# SEQUENCE No. (e.g., 1, 2, 3, etc.); […] (e.g., Cells, Incubation, Reagent, etc.); VALUE; DESCRIPTION.
# 2; Compounds; 23 nL; Kalypsis pintool (Wako USA) equipped with a 1536-well pin head.
# 3; Enzyme; 1 uL; recombinant firefly luciferase (prepared in 50 mM Tris HCl pH7.5, 10 mM MgCl2, 0.05% BSA, 0.01% Tween20) at final concentration of 10 nM. Wells containing buffer only were used as control (set as 100% inhibition when normalizing data).
# 4; Incubation; 10 min; room temperature.
# 5; Detection; Luminescence; Viewlux plate reader (PerkinElmer).
# NOTES (numbers refer to Sequence numbers above)
# 1. Luciferase substrate is added to 1536 well, Greiner white assay plate. Evaporation was prevented by covering assay plates with metal lids containing holes to allow gas diffusion.
# 2. Compounds were added in a dose response manner with the final concentrations of 57, 11.4, 2.28, 0.46, 0.091, 0.018, 0.0037 uM. Vehicle-only plates, with DMSO being pin-transferred to columns 5-48, were inserted uniformly at the beginning and the end of each library to monitor and record any shifts in assay performance.
# 3. Recombinant firefly luciferase (10 nM final concentration) is added to the assay plate.
# 5. End-point luminescence is then measured on the Viewlux (PerkinElmer) imager equipped with a clear emission filter using a 2 sec exposure.
# Inglese J, Shamu CE and Guy RK, Reporting data from high throughput screening of small molecule libraries, Nature Chemical Biology, 2007, 3(8): 438-441. doi.org/10.1038/nchembio0807-438.
# % is scaled to controls: 0 for no effect and ±100 for the full control effect; potency is read from the fitted curve at half-maximal effect.
Compound,"activity change, negative = inhibition",Potency
Cc1ccc(/C=C2/CNC/C(=C/c3ccc(C)cc3)C2=O)cc1,-13%,–
COc1ccc(C(=O)c2sc(Nc3ccccc3)nc2N)cc1OC,-16.4%,–
O=C(CN1CCCC1)N/N=C/c1c(O)ccc2ccccc12,-4.95%,–
COC(=O)c1cc(NC(=O)c2cc(-c3ccc(C(F)(F)F)cc3)oc2C(F)(F)F)ccc1N1CCOCC1,-5.33%,–
O=C(Nc1nc2cc(Cl)ccc2s1)C1CCCN(S(=O)(=O)c2cccc3cccnc23)C1 (stereo unspecified),-4.41%,–
CN(C)CCNc1ccc(CO)c2sc3ccc(O)cc3c(=O)c12,-5.83%,–
Cc1ccccc1N=Nc1ccc(O)c2ncccc12,-2.38%,–
O=C(Nc1ccc(OC(F)(F)F)cc1)N1CCN(c2ccnc3cc(Cl)ccc23)CC1,2.31%,–
COc1ccc(-c2csc(NC(=O)C3CCN(c4ncnc5sc(C)c(C)c45)CC3)n2)cc1OC,-2.92%,–
Cc1cccc(NC(=O)c2cc(-c3ccccn3)nc3ccccc23)c1C,-2.28%,–
CN1OC[C@@H]2CN[C@H](c3ccc(-c4cc5ccccc5o4)cc3)C[C@@H]21,–,0.316 µM (active)
COc1cccc(/C=N/NC(=O)c2c(C)nc3ccc(Cl)cn23)c1O,-11.2%,–
Cc1cccc(OCC(=O)Nc2ccc3c(c2)nc(CCN2CCN(c4ccccn4)CC2)n3C)c1,-8.57%,–
COc1ccc(-c2cc(C3CCN(c4ccc(C(C)=O)cc4[N+](=O)[O-])CC3)[nH]n2)cc1,-6.65%,–
CN(C(=O)c1cnc(N2CCN(c3ncccn3)CC2)c2ccccc12)c1ccc(Cl)cc1,2.16%,–
CC(C)C1C(=O)N(Cc2cn(CCC3OCCO3)nn2)CCS(=O)(=O)N1Cc1ccc(-c2ccc(Cl)cc2)cc1 (stereo unspecified),-3.28%,–

Compound,"activity change, negative = inhibition",Potency
COc1ccc(C(=O)Nn2c(SCC(=O)c3ccccc3)nc3ccccc3c2=O)cc1,–,7.08 µM (active)
Cc1ccc(C(NC(=O)C2CCN(Cc3ccc(Cl)c(Cl)c3)CC2)c2ccccn2)cc1 (stereo unspecified),-2.96%,–
O=C(N/N=C/c1sc(N2CCOCC2)nc1-c1ccccc1)c1ccccc1O,-18.3%,–
Cc1nc2c(OCc3cccc(Cl)c3)cccn2c1N(C)Cc1cccs1,-9.31%,–
COc1ccc(/C=C2\CN(Cc3ccccc3)C/C(=C\c3ccc(OC)c(O)c3)C2=O)cc1O,-1.84%,–
CN1CCN(c2cc(-c3cc(O)c4ncccc4c3)ccn2)CC1,-1.23%,–
COc1ccc(/C=C2\SC(=S)N(CCCC(=O)Nc3ccccn3)C2=O)cc1OC,-8.48%,–
CC(CCc1ccccc1)NC(=O)c1ccc(C(=O)NC(C)CCc2ccccc2)cc1 (stereo unspecified),1.04%,–
COc1ccc(Nc2c3ccccc3nc3ccccc23)cc1,-2.82%,–
Cc1cc2sc3ccc(C#CC4(O)CCCCC4)cc3c(=O)c2cc1C,–,0.251 µM (active)
CSCc1nnc(NC(=O)c2ccc(S(=O)(=O)N3CCCCC3C)cc2)o1 (stereo unspecified),-18.2%,–
O=C(NC(Nc1ncc(S(=O)(=O)c2ccc([N+](=O)[O-])cc2)s1)(C(F)(F)F)C(F)(F)F)c1ccc(Cl)cc1,-10.1%,–
CCc1nn2cc(C(=O)c3cc(Cl)ccc3O)cnc2c1-c1ccc(F)cc1,-7.19%,–
CC(C)c1ccc(S(=O)(=O)c2cc3cc(Br)ccc3oc2=O)cc1,2.64%,–
CCOC(=O)CSc1cccc2cccnc12,-10.6%,–
